Measurements: PubChem BioAssay
Calls of active or inactive are those of the source.

Tests used:
[1] = binders of probe aFSTL3 on microarray, primary screen, stem cell growth factor project, biochemical, small-molecule microarray, fluorescence 635/667 (AID 1064); conditions: higher = more signal;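 further: measures binding of the biotinylated anti-FSTL3 antibody to printed compounds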
[2] = binders from COS7 lysate, DM2A8 probe, primary screen, torsin A project, cell lysate, small-molecule microarray, fluorescence 635/667 (AID 1065); conditions: higher = more signal, COS7 lysate expressing mutant human TOR1A
[3] = binders of probe aFGF2 on microarray, primary screen, stem cell growth factor project, biochemical, small-molecule microarray, fluorescence 635/667 (AID 1067); conditions: higher = more signal;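 further: measures binding of biotinylated aFGF2 protein to printed compounds on slides; z-score merges feature fluorescence and signal-to-noise across triplicate slides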
[4] = binders of probe aFGF10 on microarray, primary screen, stem cell growth factor project, biochemical, small-molecule microarray, fluorescence 635/667 (AID 1071); conditions: higher = more signal;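 further: score merges 667 nm spot intensity and signal to noise from triplicate slides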
[5] = target: Neurogenic locus notch homolog protein 2 (Homo sapiens) (UniProt Q04721); assay: Notch2 binders on small-molecule microarrays, primary screen, biochemical, small-molecule microarray, 635 nm fluorescence, stem cell growth factors (AID 1073); conditions: Notch2 binding, higher = more signal
Chain of Neurogenic locus notch homolog protein 2 (Homo sapiens) (Q04721 whole entry, looked up, canonical isoform): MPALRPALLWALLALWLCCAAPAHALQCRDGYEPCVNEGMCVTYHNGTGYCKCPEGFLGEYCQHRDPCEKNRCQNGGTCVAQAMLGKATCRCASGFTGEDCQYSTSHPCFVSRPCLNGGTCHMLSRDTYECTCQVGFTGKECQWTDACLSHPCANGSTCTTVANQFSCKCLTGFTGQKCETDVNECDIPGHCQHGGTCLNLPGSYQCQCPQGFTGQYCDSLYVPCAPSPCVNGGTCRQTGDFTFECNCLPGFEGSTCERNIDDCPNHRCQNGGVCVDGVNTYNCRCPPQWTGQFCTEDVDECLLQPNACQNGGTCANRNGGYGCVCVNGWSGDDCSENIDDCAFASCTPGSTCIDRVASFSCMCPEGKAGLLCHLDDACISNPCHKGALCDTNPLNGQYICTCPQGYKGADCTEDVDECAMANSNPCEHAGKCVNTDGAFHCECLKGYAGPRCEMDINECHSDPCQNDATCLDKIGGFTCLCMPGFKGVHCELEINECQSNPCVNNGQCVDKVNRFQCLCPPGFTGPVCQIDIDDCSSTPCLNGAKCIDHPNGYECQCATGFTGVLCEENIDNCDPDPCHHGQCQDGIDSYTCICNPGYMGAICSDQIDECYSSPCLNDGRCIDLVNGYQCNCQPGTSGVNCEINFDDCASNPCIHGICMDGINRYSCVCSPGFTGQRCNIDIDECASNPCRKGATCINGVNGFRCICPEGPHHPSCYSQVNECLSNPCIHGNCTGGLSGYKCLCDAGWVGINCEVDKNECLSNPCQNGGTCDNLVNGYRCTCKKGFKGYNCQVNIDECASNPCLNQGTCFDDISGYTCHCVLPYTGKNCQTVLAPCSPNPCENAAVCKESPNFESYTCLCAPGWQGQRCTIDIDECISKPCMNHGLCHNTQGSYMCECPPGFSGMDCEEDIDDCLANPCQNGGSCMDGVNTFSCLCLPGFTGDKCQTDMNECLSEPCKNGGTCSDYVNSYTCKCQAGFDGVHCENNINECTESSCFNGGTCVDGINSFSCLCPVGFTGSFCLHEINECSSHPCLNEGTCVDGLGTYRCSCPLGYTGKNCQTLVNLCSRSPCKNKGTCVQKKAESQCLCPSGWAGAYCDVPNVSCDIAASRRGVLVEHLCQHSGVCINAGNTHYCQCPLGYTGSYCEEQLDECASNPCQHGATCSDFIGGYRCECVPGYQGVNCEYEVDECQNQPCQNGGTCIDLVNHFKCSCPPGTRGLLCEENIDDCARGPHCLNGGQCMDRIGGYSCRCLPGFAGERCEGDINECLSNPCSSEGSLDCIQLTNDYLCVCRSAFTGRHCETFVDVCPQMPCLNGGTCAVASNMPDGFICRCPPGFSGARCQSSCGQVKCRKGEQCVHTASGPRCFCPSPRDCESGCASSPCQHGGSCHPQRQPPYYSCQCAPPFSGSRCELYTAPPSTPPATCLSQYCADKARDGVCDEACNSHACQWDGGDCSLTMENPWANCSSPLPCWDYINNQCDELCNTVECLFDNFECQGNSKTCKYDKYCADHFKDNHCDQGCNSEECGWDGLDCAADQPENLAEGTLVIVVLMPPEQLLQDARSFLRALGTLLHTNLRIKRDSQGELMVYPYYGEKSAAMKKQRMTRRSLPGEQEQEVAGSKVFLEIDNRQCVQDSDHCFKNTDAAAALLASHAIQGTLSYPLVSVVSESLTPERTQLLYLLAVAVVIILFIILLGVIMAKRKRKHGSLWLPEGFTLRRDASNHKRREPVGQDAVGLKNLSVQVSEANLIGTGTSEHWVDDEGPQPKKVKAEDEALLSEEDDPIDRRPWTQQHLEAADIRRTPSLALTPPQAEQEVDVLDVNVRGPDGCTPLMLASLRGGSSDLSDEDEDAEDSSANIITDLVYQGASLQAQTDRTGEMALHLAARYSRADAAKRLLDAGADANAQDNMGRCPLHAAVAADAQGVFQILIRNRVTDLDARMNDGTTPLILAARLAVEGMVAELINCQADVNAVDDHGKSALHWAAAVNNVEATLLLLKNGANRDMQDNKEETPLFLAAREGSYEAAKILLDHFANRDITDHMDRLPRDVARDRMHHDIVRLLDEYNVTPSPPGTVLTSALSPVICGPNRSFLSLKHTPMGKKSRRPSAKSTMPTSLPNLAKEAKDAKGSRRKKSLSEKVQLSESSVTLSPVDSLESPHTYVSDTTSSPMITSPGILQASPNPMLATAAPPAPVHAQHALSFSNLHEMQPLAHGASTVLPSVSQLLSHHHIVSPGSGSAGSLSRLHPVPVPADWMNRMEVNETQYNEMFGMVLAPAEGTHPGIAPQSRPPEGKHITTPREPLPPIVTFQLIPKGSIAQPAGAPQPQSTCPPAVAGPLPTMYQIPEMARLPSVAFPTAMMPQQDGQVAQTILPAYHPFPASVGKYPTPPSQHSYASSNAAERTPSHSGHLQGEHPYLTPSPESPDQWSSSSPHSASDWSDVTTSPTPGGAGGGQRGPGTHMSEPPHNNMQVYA

[6] = target: Pro-neuregulin-1, membrane-bound isoform (Homo sapiens) (UniProt Q02297); assay: NRG1 binders on small-molecule microarrays, primary screen, psychiatric disease protein project, biochemical, small-molecule microarray, fluorescence 635/667 (AID 1075); conditions: NRG1 binding, 635 nm fluorescence, higher = more signal;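 further: score combines 667 nm spot fluorescence with signal to noise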
Chain of Pro-neuregulin-1, membrane-bound isoform (Homo sapiens) (Q02297 whole entry, looked up, the tested form may be a part, canonical isoform): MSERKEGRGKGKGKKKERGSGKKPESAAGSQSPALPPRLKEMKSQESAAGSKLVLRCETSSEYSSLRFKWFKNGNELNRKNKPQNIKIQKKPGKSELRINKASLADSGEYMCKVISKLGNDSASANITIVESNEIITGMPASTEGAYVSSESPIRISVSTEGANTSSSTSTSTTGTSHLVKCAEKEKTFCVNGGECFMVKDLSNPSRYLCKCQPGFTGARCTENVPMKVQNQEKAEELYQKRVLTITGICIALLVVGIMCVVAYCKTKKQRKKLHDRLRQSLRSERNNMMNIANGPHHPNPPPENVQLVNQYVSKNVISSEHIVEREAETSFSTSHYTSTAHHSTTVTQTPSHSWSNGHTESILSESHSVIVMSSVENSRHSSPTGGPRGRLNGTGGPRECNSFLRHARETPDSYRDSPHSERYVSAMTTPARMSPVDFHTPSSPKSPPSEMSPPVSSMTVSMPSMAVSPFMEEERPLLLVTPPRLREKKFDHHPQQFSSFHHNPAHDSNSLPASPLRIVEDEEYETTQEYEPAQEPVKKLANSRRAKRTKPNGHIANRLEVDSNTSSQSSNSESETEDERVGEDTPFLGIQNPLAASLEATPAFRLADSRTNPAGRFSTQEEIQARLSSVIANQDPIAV

[7] = test system: Neuregulin-1 EGF-like domain; assay: binders of neuregulin-1 EGF-like domain, primary screen, biochemical, small-molecule microarray, 635 nm fluorescence (AID 1081); conditions: small-molecule microarray binding, higher = more signal;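 further: binding of the protein to compounds printed on small-molecule microarray slides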
[8] = FRG1 promoter luciferase signal modulators, primary screen, FRG1 inhibition for FSHD, cell-based, C2C12 myotubes, firefly/Renilla luciferase, luminescence (AID 1084); conditions: higher = more signal, called active from +8 up or from −8 down
[9] = binders of probe aFST on microarray, primary screen, stem cell growth factor project, biochemical, small-molecule microarray, fluorescence 635/667 (AID 1086); conditions: higher = more signal;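 further: score merges 667 nm fluorescence with signal-to-noise of each printed compound spot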
[10] = binders of probe aHhip on microarray, primary screen, stem cell growth factor project, biochemical, small-molecule microarray, fluorescence 635/667 (AID 1087); conditions: higher = more signal;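 further: score merges spot fluorescence at 667nm with spot signal to noise ratio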
[11] = test system: PRMT1 (protein arginine N-methyltransferase 1); assay: PRMT1 binders on small-molecule microarrays, primary screen, biochemical, small-molecule microarray, 635 nm fluorescence (AID 1088); conditions: small-molecule microarray binding, higher = more signal;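 further: binding of Prmt1 protein to compounds spotted on small-molecule microarray slides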
[12] = yeast growth modulation, basal conditions, primary screen, YJM789 clinical isolate, OD600, 24 h (AID 1089);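 further: growth of clinical yeast isolate S. cerevisiae YJM 789 seeded 1000 cells per well; test concentration not given here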; conditions: S. cerevisiae YJM789 growth, higher = more signal, called active from +8 up or from −8 down
[13] = fission yeast growth modulation, primary screen, strain 972, OD600, 24 h, no modulator (AID 1090);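 further: basal condition with compound alone and no growth modifier present; test concentration not given here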; conditions: S. pombe 972 growth, higher = more signal, called active from +8 up or from −8 down
[14] = S. cerevisiae growth modulation with rapamycin, primary screen, strain BY4716, OD600, 96 h (AID 1091); conditions: higher = more signal, called active from +8 up or from −8 down; further: test concentration not given here
[15] = target: Torsin-1A-interacting protein 2 (Homo sapiens) (UniProt Q8NFQ8); assay: LULL1 binders on small-molecule microarray, primary screen, cell lysate, human LULL1 lysate, 635/667 nm fluorescence (AID 1092); conditions: hLULL1 lysate binding, 635 nm fluorescence, higher = more signal;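 further: probe is lysate of COS7 cells overexpressing human LULL1; score merges per-feature 667 nm fluorescence with signal-to-noise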
Chain of Torsin-1A-interacting protein 2 (Homo sapiens) (Q8NFQ8 whole entry, looked up): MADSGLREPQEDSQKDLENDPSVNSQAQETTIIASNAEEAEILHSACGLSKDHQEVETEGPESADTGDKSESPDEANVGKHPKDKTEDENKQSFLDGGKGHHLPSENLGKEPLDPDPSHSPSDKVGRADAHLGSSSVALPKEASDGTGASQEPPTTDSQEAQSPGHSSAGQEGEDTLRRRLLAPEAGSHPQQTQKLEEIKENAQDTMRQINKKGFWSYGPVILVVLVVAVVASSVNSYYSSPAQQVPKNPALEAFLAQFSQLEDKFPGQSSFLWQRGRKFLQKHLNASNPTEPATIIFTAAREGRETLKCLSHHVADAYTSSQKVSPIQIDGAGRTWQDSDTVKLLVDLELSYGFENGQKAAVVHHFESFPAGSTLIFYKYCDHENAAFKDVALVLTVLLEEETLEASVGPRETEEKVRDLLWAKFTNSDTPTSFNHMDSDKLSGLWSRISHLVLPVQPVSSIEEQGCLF

[16] = E. coli growth modulation, two-sided OD650, primary screen, E. coli filamentation project, strain DRC41, 24 h (AID 1093); conditions: OD650, 24 h, higher = more signal, called active from +8 up or from −8 down;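 further: MC1000 strain lacking acrAB efflux and sulA so SOS filamentation is blocked; test concentration not given here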
[17] = small-molecule microarray binders of probe aLefty2, primary screen, biochemical, biotinylated probe, 635/667 nm fluorescence (AID 1094); conditions: higher = more signal;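 further: score merges spot fluorescence near 667 nm with spot signal-to-noise ratio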
[18] = test system: Noggin (protein binding on small-molecule microarray); assay: Noggin binders on small-molecule microarray, primary screen, biochemical, 635/667 nm fluorescence (AID 1095); conditions: 635 nm fluorescence, higher = more signal;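 further: score merges 667 nm feature fluorescence with signal to noise over triplicate slides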
[19] = target: Neurogenic locus notch homolog protein 3 (Homo sapiens) (UniProt Q9UM47); assay: NOTCH3 binders on small-molecule microarray, primary screen, biochemical, 635/667 nm fluorescence (AID 1096); conditions: NOTCH3 binding, 635 nm fluorescence, higher = more signal
[20] = small-molecule microarray binders of probe aEGFR, primary screen, biochemical, biotinylated probe, 635/667 nm fluorescence (AID 1097); conditions: higher = more signal;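 further: probe is a biotinylated anti-EGFR antibody binding compounds printed on slides; score combines fluorescence near 667 nm and signal to noise of each spot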

SMILES	composite z-score [1]	composite z-score [2]	composite z-score [3]	composite z-score [4]	composite z-score [5]	composite z-score [6]	composite z-score [7]	z-score [8]	composite z-score [9]	composite z-score [10]	composite z-score [11]	z-score [12]	z-score [13]	z-score [14]	composite z-score [15]	z-score [16]	composite z-score [17]	composite z-score [18]	composite z-score [19]	composite z-score [20]
CC(C)C[C@@H]1NC(=O)[C@@H]2C[C@H](C(=O)NCc3ccc(F)cc3)[C@H](c3ccc(O)cc3)N2C1=O	0.454	0.0392	-0.017	0.0187	0.245	0.346	1.16	-0.331 (inactive)	-0.512	-0.201	1.43	-0.472 (inactive)	-0.352 (inactive)	-0.427 (inactive)	2.96	0.549 (inactive)	0.0137	0.479	0.365	-0.178
COc1ccc([Si](C)(C)[C@@H]2[C@@H](CCO)O[C@]3(C(=O)N(Cc4cccc(N5C(=O)COc6ccccc65)c4)c4ccccc43)[C@H]2C)cc1	0.0857	-0.183	-0.072	0.492	0.0822	1.18	0.818	-1.22 (inactive)	-0.287	-0.164	0.896	3.01 (inactive)	1.09 (inactive)	36.8 (active)	1.61	0.685 (inactive)	-0.124	-0.142	0.528	-0.0864
COc1cccc(C)c1NC(=O)O[C@H]1[C@H](OC(=O)Nc2ccccc2)[C@H](OC(=O)Nc2ccccc2)[C@@H](OC)O[C@@H]1CO	-0.306	0.559	-0.0216	0.401	1.16	1.64	1.22	1.59 (inactive)	0.319	-0.0994	1.55	0.547 (inactive)	1.03 (inactive)	3.23 (inactive)	3.35	-0.721 (inactive)	0.0682	0.203	0.93	-0.125
C[N+](C)(C)CCCCCCNC(=O)[C@@H]1C[C@@H]2C(=O)NCC(=O)N2[C@@H]1c1ccc(O)cc1	-0.416	1.27	-0.116	0.391	-0.149	1.51	1.43	2.8 (inactive)	0.0022	-0.0088	1.53	0.302 (inactive)	0.274 (inactive)	-0.0145 (inactive)	2.39	-0.239 (inactive)	-0.0942	1.53	1.06	-0.141
C=C[C@H](C)[C@H](OC(=O)Nc1ccc(SC)cc1)c1ccc(O)c2ccccc12	-0.0571	-0.0235	0.0243	-0.624	-0.718	0.583	1.05	2.77 (inactive)	-0.744	-0.268	0.214	-21.7 (active)	-20.8 (active)	-2.22 (inactive)	0.803	0.949 (inactive)	-0.125	0.174	-0.673	-0.305
COCCOC(=O)N1C(=O)[C@@]2(c3cc(C#CCNC(N)=O)ccc31)[C@H](c1ccc(OCCO)cc1)N1[C@H](c3ccccc3)[C@H](c3ccccc3)OC(=O)[C@H]1[C@@H]2C(=O)N1CCN(c2ncccn2)CC1	0.496	0.287	-0.0478	0.748	1.04	0.37	0.482	-0.0699 (inactive)	0.974	-0.173	1.43	1.22 (inactive)	0.423 (inactive)	4.72 (inactive)	2.1	0.338 (inactive)	0.456	1.35	1.1	-0.0424
COC(=O)[C@@]1(Cc2ccccc2)[C@H]2c3cc(C(=O)N(C)C)n(Cc4ccc(O)c(OC)c4)c3C[C@H]2CN1C(=O)c1ccccc1	0.709	1.36	0.0487	0.523	1.56	0.934	1.24	3.26 (inactive)	1.91	2.58	1.18	0.473 (inactive)	-0.455 (inactive)	0.836 (inactive)	2.74	0.195 (inactive)	-0.0203	-0.372	0.895	0.38
NC(=O)[C@H]1[C@@H]2C(=O)O[C@@H](c3ccccc3)[C@@H](c3ccccc3)N2[C@@H](c2ccc(O)cc2)[C@]12C(=O)Nc1ccc(C#CC3(O)CCCCCC3)cc12	0.0918	0.417	-0.0454	0.607	1.35	1.5	1.35	-1.46 (inactive)	0.617	0.233	1.53	0.46 (inactive)	-1.09 (inactive)	1.33 (inactive)	3.22	0.568 (inactive)	0.0441	1.2	1.03	0.0955
COc1ccc([Si](C)(C)[C@@H]2[C@@H](CCO)O[C@]3(C(=O)N(Cc4ccc(N5C(=O)c6ccccc6Oc6ccccc65)cc4)c4ccccc43)[C@H]2C)cc1	0.197	-0.589	-0.106	-0.124	-0.323	1.09	0.736	-1.69 (inactive)	-0.0716	-0.0324	0.106	3.36 (inactive)	0.262 (inactive)	37.6 (active)	-0.49	0.045 (inactive)	-0.0359	-0.0905	0.18	-0.241
C=C(/C(=C/C[C@@H](OC(=O)c1ccncc1)c1cccc(OCCO)c1)c1cc(C(=O)OC)ccc1OC)C(C)C	-0.295	0.679	-0.0549	0.579	0.868	0.826	0.981	-1.61 (inactive)	0.351	-0.0994	1.33	-0.117 (inactive)	-1.22 (inactive)	-0.35 (inactive)	1.54	1.03 (inactive)	0.0233	0.548	0.93	-0.0476
